The subject of assay [1] is Wnt5a (protein binding on small-molecule microarray). Description: Wnt5a binders on small-molecule microarray, primary screen, biophysical, 635/667 nm fluorescence (AID 1142).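 Note: fluorescence read at 667 nm with signal to noise per printed feature.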 To be noted: 635 nm fluorescence, higher = more signal.
Assay [2] in a line: cell viability in Huh7 cells, primary screen, cytotoxicity control for HCV replication inhibitor project, CellTiter-Glo luminescence, basal, 48 h (AID 1143).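 Note: Huh7 hepatoma cells carrying a hepatitis C replication reporter with no stimulus; test concentration not given here.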 To be noted: Huh7 HCV replicon, higher = more signal, called active from +8 up or from −8 down. (In general: Cellular ATP, detected with luciferase, serves as a proxy for viable cell number.)
The nature of assay [3]: P. aeruginosa biofilm formation inhibitors, primary screen, PAO1 strain, BacTiter-Glo luminescence, LB-PBS (AID 1144). As to conditions: 12 h, higher = more signal.
A short description of assay [4]: CREB reporter modulators without forskolin, primary screen, cell-based, PC12, CRE-LacZ reporter, unstimulated (AID 1145). As to conditions: no forskolin, luminescence, 4.5 h, higher = more signal, called active from +8 up or from −8 down.
A short description of assay [5]: CREB reporter modulators under forskolin, primary screen, cell-based, PC12, CRE-LacZ reporter, forskolin-stimulated (AID 1146).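 Note: PC12 cells with 6xCRE LacZ reporter stimulated by forskolin 10 µM; beta-galactosidase reporter signal reflecting CREB driven transcription.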 As to conditions: luminescence, 4.5 h, higher = more signal, called active from +8 up or from −8 down.
The target of assay [6] is Streptavidin (Streptomyces avidinii) (UniProt P22629). Nature of the assay: streptavidin binders on small-molecule microarray, primary screen, artefact control for SMM compound annotation, biophysical, 635/667 nm fluorescence (AID 1147).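 Note: signal reflects streptavidin binding to arrayed compounds as a control protein.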 As to conditions: streptavidin binding, higher = more signal.
Streptavidin (Streptomyces avidinii), sequence (P22629 whole entry, looked up): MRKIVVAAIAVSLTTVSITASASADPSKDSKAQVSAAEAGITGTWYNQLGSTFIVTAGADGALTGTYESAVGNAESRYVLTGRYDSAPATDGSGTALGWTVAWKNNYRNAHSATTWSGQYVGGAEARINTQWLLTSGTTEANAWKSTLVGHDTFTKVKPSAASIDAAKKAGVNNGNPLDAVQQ
Assay [7] is described as follows: small-molecule binders of probe aInhba, primary screen, biochemical, small-molecule microarray, 635/667 nm fluorescence (AID 1148).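 Note: score merges 667nm spot fluorescence with signal-to-noise for antibody binding to printed compounds.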 To be noted: higher = more signal.
The target of assay [8] is Torsin-1A (Homo sapiens) (UniProt O14656). Description: torsin A binders from cell lysate, primary screen, small-molecule microarray, wild-type, 635/667 nm (AID 1149). As to conditions: COS7 hTOR1A-WT lysate, 635 nm fluorescence, higher = more signal.
Torsin-1A (Homo sapiens), sequence (O14656 whole entry, looked up): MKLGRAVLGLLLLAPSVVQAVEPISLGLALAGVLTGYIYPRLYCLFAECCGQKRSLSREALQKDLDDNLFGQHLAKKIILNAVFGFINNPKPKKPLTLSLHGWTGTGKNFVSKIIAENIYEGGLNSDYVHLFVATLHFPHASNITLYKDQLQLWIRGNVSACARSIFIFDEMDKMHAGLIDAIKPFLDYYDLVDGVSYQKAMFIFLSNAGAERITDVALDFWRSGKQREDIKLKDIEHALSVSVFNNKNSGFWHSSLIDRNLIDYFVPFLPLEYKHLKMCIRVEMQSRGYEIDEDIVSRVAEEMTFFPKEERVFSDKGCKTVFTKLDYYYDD
Assay [9] shares this target. Nature of the assay: small-molecule binders of mutant TOR1A in lysate, primary screen, cell lysate, small-molecule microarray, COS7 lysate, 635/667 nm fluorescence (AID 1150).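 Note: score pools 667 nm emission and signal to noise measuring lysate protein binding.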 To be noted: COS7 hTOR1A mutant lysate, 635 nm fluorescence, higher = more signal.
Assay [10] deals with Sonic hedgehog protein (Shh). Nature of the assay: small-molecule binders of Shh protein, primary screen, biochemical, small-molecule microarray, 635/667 nm fluorescence (AID 1151).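 Note: Shh protein binding to compounds spotted on small-molecule microarray slides; score combines spot fluorescence intensity with signal-to-noise across triplicate slides.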 To be noted: small-molecule microarray binding, 635 nm fluorescence; higher = more signal.
A short description of assay [11]: E. coli DRC41 culture turbidity changes, primary screen, E. coli filamentation inducer project, strain DRC41, OD650, 48 h (AID 1152).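 Note: E. coli MC1000 strain DRC41 lacking acrAB efflux pump and sulA.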 To be noted: E. coli DRC41 (acrAB sulA), higher = more signal, called active from +8 up or from −8 down.
A short description of assay [12]: small-molecule binders of probe aLefty1, primary screen, biochemical, small-molecule microarray, 635/667 nm fluorescence (AID 1153).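 Note: score merges spot fluorescence with signal-to-noise ratio from the scanned slide images.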 To be noted: higher = more signal.
The nature of assay [13]: PSAC antagonists in infected red cells, primary screen, cell-based, P. falciparum Indochina, OD700, 1 h (AID 1154). To be noted: P. falciparum Indochina infected RBC osmotic lysis, higher = more signal, called active from +8 up or from −8 down.
Assay [14] can be described thus: PSAC antagonists in infected red cells, primary screen, cell-based, P. falciparum Indochina, OD700, 2 h (AID 1155).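 Note: lysis reports solute entry through the parasite surface anion channel PSAC; channel blockers reduce lysis of infected cells.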 As to conditions: P. falciparum Indochina infected erythrocytes, osmotic lysis OD700; higher = more signal, called active from +8 up or from −8 down.
Assay [15] in a line: osmotic lysis modulators in infected erythrocytes, primary screen, PSAC antagonist project, cell-based, P. falciparum Indochina, OD700, 3 h (AID 1156). To be noted: higher = more signal, called active from +8 up or from −8 down.
Assay [16] can be described thus: PSAC antagonists in infected red cells, primary screen, cell-based, P. falciparum Indochina, OD700, 18 h (AID 1157). As to conditions: P. falciparum Indochina infected erythrocytes, osmotic lysis OD700, 18 h; higher = more signal, called active from +8 up or from −8 down.
Assay [17] in a line: modulators of S6 phosphorylation in cells, primary screen, cell-based, A549, cytoblot, luminescence, serum-stimulated (AID 1158).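 Note: serum-stimulated A549 lung adenocarcinoma cells; signal is phosphorylated S6 detected by cytoblot immunostaining with HRP secondary.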 To be noted: A549 phospho-S6 cytoblot, 5 h, higher = more signal.
In assay [18] the target is NADPH oxidase 2 (Homo sapiens) (UniProt P04839). Description: NOX2-dependent H2O2 signal modulators, primary screen, NOX inhibitor project, cell-based, HEK293-NOX2, PMA-stimulated, Amplex Red fluorescence (AID 1159). Note: test concentration not given here. As to conditions: 45 min, higher = more signal, called active from +8 up or from −8 down.
NADPH oxidase 2 (Homo sapiens), sequence (P04839 whole entry, looked up): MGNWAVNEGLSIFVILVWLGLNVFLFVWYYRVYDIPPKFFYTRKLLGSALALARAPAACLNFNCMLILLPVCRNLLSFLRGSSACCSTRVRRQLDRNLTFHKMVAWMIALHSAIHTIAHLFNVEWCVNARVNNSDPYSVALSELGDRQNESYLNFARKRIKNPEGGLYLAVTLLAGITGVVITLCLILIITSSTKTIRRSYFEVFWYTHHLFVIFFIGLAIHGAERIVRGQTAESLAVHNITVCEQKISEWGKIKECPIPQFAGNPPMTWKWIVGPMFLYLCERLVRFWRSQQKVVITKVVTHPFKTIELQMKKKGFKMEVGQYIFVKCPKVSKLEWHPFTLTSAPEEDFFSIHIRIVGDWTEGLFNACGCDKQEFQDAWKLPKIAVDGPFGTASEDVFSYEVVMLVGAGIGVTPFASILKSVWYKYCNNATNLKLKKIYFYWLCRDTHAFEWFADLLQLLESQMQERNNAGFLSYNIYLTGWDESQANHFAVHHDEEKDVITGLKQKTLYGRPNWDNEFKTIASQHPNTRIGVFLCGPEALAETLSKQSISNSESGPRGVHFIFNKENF
Assay [19] concerns the target NADPH oxidase 4 (Homo sapiens) (UniProt Q9NPH5). Description: NOX4-dependent H2O2 signal modulators, primary screen, NOX inhibitor project, cell-based, HEK293-NOX4, tetracycline-induced, Amplex Red fluorescence (AID 1160). To be noted: 45 min, higher = more signal, called active from +8 up or from −8 down.
The target in assay [20] is NADPH oxidase 5 (Homo sapiens) (UniProt Q96PH1). Nature of the assay: NOX5-dependent H2O2 signal modulators, primary screen, NOX inhibitor project, cell-based, HEK293-NOX5, Amplex Red fluorescence (AID 1161). As to conditions: HEK293-NOX5, ionomycin, 45 min, higher = more signal.
NADPH oxidase 5 (Homo sapiens), sequence (Q96PH1 whole entry, looked up): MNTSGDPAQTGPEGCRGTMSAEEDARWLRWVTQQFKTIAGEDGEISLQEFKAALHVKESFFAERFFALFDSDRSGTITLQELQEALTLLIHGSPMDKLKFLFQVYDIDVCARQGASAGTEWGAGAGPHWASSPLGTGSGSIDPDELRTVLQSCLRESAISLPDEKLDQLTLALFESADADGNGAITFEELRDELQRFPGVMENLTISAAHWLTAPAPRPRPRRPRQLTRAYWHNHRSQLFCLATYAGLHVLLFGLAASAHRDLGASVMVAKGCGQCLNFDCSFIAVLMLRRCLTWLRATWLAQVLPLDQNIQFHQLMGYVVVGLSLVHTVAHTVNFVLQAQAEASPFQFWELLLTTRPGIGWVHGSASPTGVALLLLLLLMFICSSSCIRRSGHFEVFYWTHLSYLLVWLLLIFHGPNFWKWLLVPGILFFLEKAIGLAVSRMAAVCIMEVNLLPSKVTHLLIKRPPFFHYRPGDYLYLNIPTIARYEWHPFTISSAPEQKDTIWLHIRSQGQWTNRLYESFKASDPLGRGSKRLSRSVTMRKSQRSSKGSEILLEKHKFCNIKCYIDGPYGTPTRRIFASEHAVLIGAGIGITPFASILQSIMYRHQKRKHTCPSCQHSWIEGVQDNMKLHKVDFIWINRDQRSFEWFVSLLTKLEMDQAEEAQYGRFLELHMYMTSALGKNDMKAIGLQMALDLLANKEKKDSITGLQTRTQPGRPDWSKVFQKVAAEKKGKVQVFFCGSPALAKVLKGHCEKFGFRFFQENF

The values that follow come from PubChem BioAssay.

The structures appear in SMILES notation. Active and inactive are the calls of the source. Unless noted, the rule behind the calls is not given here.

NADPH oxidase 4 (Homo sapiens), sequence (Q9NPH5 whole entry, looked up): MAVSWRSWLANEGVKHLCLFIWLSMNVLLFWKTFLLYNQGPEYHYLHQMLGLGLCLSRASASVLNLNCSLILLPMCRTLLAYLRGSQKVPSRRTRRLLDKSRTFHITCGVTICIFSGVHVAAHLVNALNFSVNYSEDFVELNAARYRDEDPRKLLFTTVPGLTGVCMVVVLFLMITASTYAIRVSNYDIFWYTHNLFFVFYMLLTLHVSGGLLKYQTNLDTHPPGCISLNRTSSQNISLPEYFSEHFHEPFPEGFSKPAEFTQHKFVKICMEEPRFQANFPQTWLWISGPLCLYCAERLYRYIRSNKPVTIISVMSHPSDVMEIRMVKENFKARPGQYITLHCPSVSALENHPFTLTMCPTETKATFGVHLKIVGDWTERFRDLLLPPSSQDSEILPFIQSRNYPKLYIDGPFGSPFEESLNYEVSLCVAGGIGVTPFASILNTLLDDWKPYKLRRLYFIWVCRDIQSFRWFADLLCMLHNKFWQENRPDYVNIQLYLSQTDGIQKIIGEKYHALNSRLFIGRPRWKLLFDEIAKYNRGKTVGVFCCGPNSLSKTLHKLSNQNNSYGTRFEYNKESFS

For `O=C1O[C@@H](c2ccccc2)[C@@H](c2ccccc2)N2[C@@H](c3ccc(OCCO)cc3)[C@]3(C(=O)Nc4ccc(C#CC5=CCCCC5)cc43)[C@@H](C(=O)NC[C@H](O)c3ccccc3)[C@H]12`, the composite z-score was 0.771 in [1]; 1.5 in assay [6]; 0.853 in [7]; 0.411 with Torsin-1A (Homo sapiens) [8]; 1.01 with Torsin-1A (Homo sapiens) [9]; 1.38 in assay [10]. In addition, the composite z-score in [12] came to 1.38. Further, the z-score in assay [2] was -3.51 (inactive); in assay [3], -0.209 (inactive); in [4], -0.329 (inactive); in assay [5], -0.239 (inactive); in assay [11], -0.836 (inactive); in assay [13] it was 1.96 (inactive). Also, the z-score is 0.982 (inactive) in assay [14]; -0.607 (inactive) in assay [15]; 0.381 (inactive) in [16]; -0.164 in [17]; 1.61 (inactive) in assay [18]; 0.433 (inactive) in assay [19]. The z-score in assay [20] was 0.469.
In the case of `CC(C)C(CO)N1C(=O)[C@@H]2[C@H]3C(=O)OCC=C[C@H]3OC23C=CCN(c2ccc(Cl)cc2)C(=O)[C@@H]13` (stereo not given in full), the composite z-score was -0.0632 in [1]; -0.446 in assay [6]; -0.0987 in assay [7]; -0.677 with Torsin-1A (Homo sapiens) [8]; -0.377 with Torsin-1A (Homo sapiens) [9]; -0.339 in [10]. Also, the composite z-score in assay [12] was -0.0642. The z-score in assay [2] was -0.755 (inactive); in assay [3], 2.84 (inactive); in [4], 0.203 (inactive); in [5], -0.652 (inactive); in assay [11] it was 0.284 (inactive); in assay [13], 0.0695 (inactive). In addition, the z-score was 0.406 (inactive) in assay [14]; 1.06 (inactive) in assay [15]; 0.035 (inactive) in assay [16]; -0.4 in assay [17]; 1.1 (inactive) in assay [18]; 0.164 (inactive) in [19]. In assay [20], this molecule returned a z-score of 1.78.
As for `CCOC(=O)C[C@H]1[C@H](OC(=O)c2ccccc2-c2ccccc2)[C@@H](NC(=O)c2ccc3ccccc3n2)c2cc(OCCCO)ccc2N1C(=O)Cc1ccc(OC)cc1`, the composite z-score is 0.0204 in assay [1]; -0.0997 in assay [6]; 0.0442 in assay [7]; 0.253 with Torsin-1A (Homo sapiens) [8]; 0.0746 with Torsin-1A (Homo sapiens) [9]; 0.336 in assay [10]. Moreover, in assay [12], the composite z-score is 0.0986. Also, the z-score is -0.109 (inactive) in [2]; 0.485 (inactive) in assay [3]; 1.03 (inactive) in [4]; 0.349 (inactive) in [5]; -0.783 (inactive) in assay [11]; 5.91 (inactive) in assay [13]. Further, the z-score in assay [14] is 1.11 (inactive); in [15] it was -0.0433 (inactive); in assay [16], 0.549 (inactive); in assay [17] it was -0.303; in assay [18] it was 0.0348 (inactive); in assay [19] it was 1.25 (inactive). This molecule came in with a z-score in assay [20] of 0.76.
`COc1ccc(C#Cc2ccc3c(c2)[C@]2(C(=O)N3)[C@H](c3ccc(O)cc3)N3[C@H](c4ccccc4)[C@H](c4ccccc4)OC(=O)[C@H]3[C@@H]2C(=O)Nc2nc3ccccc3s2)cc1`: the composite z-score came out at 0.108 in assay [1]; 1.02 in assay [6]; 0.0797 in assay [7]; 1.16 with Torsin-1A (Homo sapiens) [8]; 0.168 with Torsin-1A (Homo sapiens) [9]; 0.329 in [10]. The molecule also yielded a composite z-score in assay [12] of 0.0994. Besides, the z-score in [2] was -1.62 (inactive); in assay [3], -0.52 (inactive); in assay [4], 0.389 (inactive); in [5], -0.513 (inactive); in assay [11], 1.38 (inactive); in assay [13] it was 0.92 (inactive). Besides, the z-score in assay [14] is 0.347 (inactive); in [15] it was 2.43 (inactive); in assay [16], 0.59 (inactive); in assay [17], 0.498; in assay [18], 1.13 (inactive); in [19], -0.838 (inactive). In assay [20], this molecule came in with a z-score of -1.34.
